# Screening data: PubChem, National Center for Advancing Translational Sciences (NCATS)
# TrxR1 inh: rat TrxR1 inhibition. Potency, µM (series often up to 114 µM), inactives show at the top dose activity change, negative = inhibition, actives largely listed as inhibitors. recombinant rTrxR1, NADPH fluorescence consumption, selenite substrate. 390,000 compounds, 1% hits. O89049; further: potency means the concentration at half of the fitted maximal effect; nearly all actives have a fitted effect of over 65% in size
#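 Rat TrxR1 (90 nM in the dispensed reagent) was pre-reduced with 400 uM NADPH for 5 min at room temperature, then incubated with compound for 15 min. After 400 uM selenite was added, NADPH fluorescence (Ex 340/Em 450 nm) was followed for 8 min.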
# GALK inh: galactokinase (human) inhibition; Purified GALK, Kinase-Glo residual ATP luminescence; 270,000 compounds, 0.007% hits; P51570; Potency, µM (doses to about 57.5 µM), inactives show top-dose activity change, negative = inhibition, usual class: inhibitors; further: potency means the concentration at half of the fitted maximal effect
#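 Compounds were pin-transferred into ATP buffer (35 uM final), then GALK plus galactose (5 nM, 100 uM final) was added. After 1 h at room temperature, Kinase-Glo Plus was added and luminescence read after 10 min.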
# TrxR1 substrate: rat thioredoxin reductase 1 substrate activity; O89049; purified TrxR1 substrate turnover, NADPH consumption readout; Potency, µM (top dose mostly 114 µM), for inactives: top-dose activity change, negative = substrate turnover; 390,000 compounds, 0.01% hits; AID 588456; further: potency means the concentration at half of the fitted maximal effect; nearly all actives have a fitted effect of over 50% in size
#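 Rat TrxR1, dispensed at 90 nM, was prereduced with 400 uM NADPH (final) for 5 min at ~22 deg C, then incubated with compound 15 min before 400 uM selenite. A first-read NADPH fluorescence drop versus no-compound background flagged substrates.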
# LDHA block: blocks human lactate dehydrogenase A. P00338. AID 1347041. 480,000 compounds, 0.15% hits. purified LDHA, NADH/diaphorase-resazurin fluorescence; active compounds read low. activity change, % (values are at about 110 or 230 µM); in the data active means activity change below about -30%; inconclusive means mostly about -25% to -30%;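 further: plate controls were DMSO wells for no effect and wells without enzyme for full effect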
#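 Resorufin fluorescence (ex540/em590), read at 0 and 20 min after diaphorase/resazurin addition, reports the NADH left after a 5 min room-temperature reaction of 2 nM human LDH5 with 0.06 mM NADH and 0.2 mM pyruvate.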
# a7 integrin act: integrin-mediated muscular dystrophy alleviation activation | Potency, µM (doses to about 38.3 µM), inactives show at the top dose activation, actives largely listed as activators | 350,000 compounds, 0.064% hits | AID 624291 | alpha7betagal myoblasts, beta-gal FDG fluorescence, 48 h;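 further: potency means the concentration at half of the fitted maximal effect; 100% = response of the positive control SU9516; nearly all actives have a fitted effect of over 60% in size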
#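 Alpha7betagal+/- myoblasts (passage 13) were plated 16-24 hr, then exposed to compounds (1:260 dilution of DMSO stock) for 48 hours at 37C. After MPER lysis, β-galactosidase reporter activity was read as FDG fluorescence (ex 480/em 540) after 30 minutes.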
# PI4K2A block: PI4K2A (human) kinase inhibition | Q9BTU6 | activity change, negative = inhibition, % at 76.9 µM | purified PI4K2A, ADP-Glo luminescence, 1 h; active compounds read low | 420,000 compounds, 0.13% hits; in the data active means activity change below about -50%; inconclusive means mostly about -30% to -49%;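 further: -100% = wells without enzyme as full effect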
# Target sequence (Q9BTU6 whole entry, looked up): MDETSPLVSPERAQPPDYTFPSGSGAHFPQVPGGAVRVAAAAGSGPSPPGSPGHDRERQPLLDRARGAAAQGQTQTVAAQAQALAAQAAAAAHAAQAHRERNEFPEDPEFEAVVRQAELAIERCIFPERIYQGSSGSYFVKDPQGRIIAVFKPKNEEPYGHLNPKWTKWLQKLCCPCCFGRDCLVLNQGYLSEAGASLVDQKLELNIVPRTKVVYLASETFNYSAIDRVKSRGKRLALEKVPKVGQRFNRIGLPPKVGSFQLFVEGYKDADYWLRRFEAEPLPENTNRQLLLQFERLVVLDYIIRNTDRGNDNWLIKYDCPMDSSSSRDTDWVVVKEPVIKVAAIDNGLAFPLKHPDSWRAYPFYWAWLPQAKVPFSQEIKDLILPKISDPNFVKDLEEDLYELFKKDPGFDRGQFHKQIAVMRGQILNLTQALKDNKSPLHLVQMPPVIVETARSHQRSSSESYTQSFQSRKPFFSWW
#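 ADP-Glo luminescence measured ADP generated by PI4K2A enzyme (4 ug/mL before mixing) with 1.2 mM PI substrate (pre-mix) and 300 microM ATP (pre-mix). Tris pH7.5 buffer with MgCl2, Triton X-100; 1 h reaction at ambient temperature.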
# * hit, by the source's call; ? = inconclusive; / = not tested or not shown; [ ] = another dose, or the depositor's remark. In the library only some 1.1% were active in any assay of this set; here they are far more common. Unless noted, the call rests on the fitted dose curve; in most records, active means well fitted curve in the direction sought with a large enough effect; inconclusive means small, poorly fitted or top-dose-only effect, or another doubt; inactive means no such curve, though single readings can be large; an effect the other way counts as inactive or inconclusive. Unless noted, on the % scale 0 is the no-effect control and ±100 the full control effect.
SMILES,TrxR1 inh,GALK inh,TrxR1 substrate,LDHA block,a7 integrin act,PI4K2A block
CCOC(=O)N1CCN(C(=O)C2CCN(C(=O)c3ccccc3C)CC2)CC1,2.51µM*,/,6.1%,-3.5,-76.3%,-3.1
O=CN1N=C(c2ccccc2)CC1c1ccc(Cl)cc1 (stereo unspecified),-17.0%,1.3%,-15.5%,-18.3,?,-6.3
Cc1c(NC2=C(Cl)C(=O)N(c3ccccc3Cl)C2=O)c(=O)n(-c2ccccc2)n1C,20µM*,/,9.4%,0.2,-0.3%,-0.3
CC(Sc1ncnc2ccccc12)C(=O)Nc1ccc(Cl)cc1Cl (stereo unspecified),/,/,/,-6.6,/,/
NC(=O)NC(=O)CN1CCCC(c2nc3ccccc3o2)C1 (stereo unspecified),/,/,/,-7.3,/,/
COC(=O)C1=C[C@@H](C(=O)OC)[C@@H]2C3=C(C(=O)C2(C)C)[C@H](C)n2c(=O)n(-c4ccccc4)c(=O)n2[C@@H]3C1,56.2µM*,/,10.4%,-4.4,0.3%,-1.9
Cc1ccc(-n2nnc(-c3cccnc3)n2)cc1,14.9%[57.1 µM],/,7.8%[57.1 µM],-2.9,8.0%,-0.6
Cn1c(SCC(=O)Nc2cc(S(=O)(=O)N3CCCCCC3)ccc2Cl)nnc1C1CC1,/,/,/,-8.7,/,/
Cc1ccc(CNC(=O)C2CCCN(C(=O)Nc3ccc(F)cc3)C2)cc1 (stereo unspecified),14.0%[57.1 µM],7.0%,7.9%[57.1 µM],-7.7,-33.4%,-2.6
Cc1ccc(-c2c(N)oc3ccccc3c2=O)cc1,/,/,/,-1.4,/,/
O=C(CSc1ccccc1)NCC(c1ccco1)N1CCCCC1 (stereo unspecified),15.7%,/,-0.7%,2.5,0.0%,-2.5
O=C(O)c1ccccc1NS(=O)(=O)c1cccc2nsnc12,11.9%,5.5%,-5.7%,-1.4,0.0%,1.4
CCCCN(C(=O)CN1CC(C)OC(C)C1)c1c(N)n(CC(C)C)c(=O)[nH]c1=O (stereo unspecified),5.8%[57.1 µM],1.2%,-7.9%,-0.1,24.9%,-1.3
CCc1cccc(CC)c1NC(=S)NCCc1c(C)[nH]c2ccccc12,-1.7%,/,-0.1%,-9.0,-47.9%,0.9
Clc1ccc(Cn2c(/C=C/c3ccco3)nc3ccccc32)cc1,44.7µM*,-3.1%,12.6%,-6.9,0.0%,-9.5
O=C1NC2CCCCC2C(=O)N1OS(=O)(=O)c1ccccc1 (stereo unspecified),3.55µM*,/,-2.4%[57.1 µM],-5.3,-28.1%,25.2
O=C(/C=C/c1ccco1)N(Cc1ccccc1F)C1CCS(=O)(=O)C1 (stereo unspecified),28.2µM*,2.9%,-2.5%,-1.3,-32.2%,-8.3
O=C(Nc1c(-c2ccccc2)nc2ccccn12)c1ccccc1,1.3%[57.1 µM],5.1%,-6.0%,-6.4,-22.2%,3.9
CCOc1ccccc1N(C)C(=O)CCS(=O)(=O)c1ccc2c(c1)NC(=O)C(C)S2 (stereo unspecified),70.8µM*,-5.3%,-4.1%,-2.8,-4.1%,3.2
COc1ccc(C(=O)CSc2nnc(-c3ccco3)n2C)cc1,?,0.5%,-1.1%[57.1 µM],0.8,-15.4%,8.5
O=c1c(Br)ccc(Br)cc1Br,0.199µM*,/,13.2%[11.4 µM],14.7,-52.6%,?
CC(C)c1ccc(CN(C(=O)/C=C/c2ccco2)C2CCS(=O)(=O)C2)cc1 (stereo unspecified),14.1µM*,-0.5%,0.1%[57.1 µM],-1.8,6.0%,-9.4
Cc1ccc(S(=O)c2snnc2C)cc1 (stereo unspecified),18.0%,-1.1%,5.2%,-7.7,-55.3%,3.0
COc1ccc(-n2nc3c(c2NC(=O)CCl)CSC3)cc1,14.1µM*,-3.0%,16.1%,2.2,-66.3%,-13.5
CCc1ccccc1N1CC23C=CC(O2)C(C(=O)OCC(C)C)C3C1=O (stereo unspecified),25.2%[57.1 µM],-0.2%,8.7%[57.1 µM],-1.8,-2.8%,-4.2
SMILES,TrxR1 inh,GALK inh,TrxR1 substrate,LDHA block,a7 integrin act,PI4K2A block
CC(=O)N(c1cccc(C)c1)c1nc(COc2ccccc2C(N)=O)cs1,/,/,/,-12.6,/,/
CN1CCc2c(OCC(=O)N3N=C(c4cccs4)CC3c3ccc(F)cc3)cccc2C1=O (stereo unspecified),14.1µM*,-1.1%,10.6%,2.3,-37.8%,7.8
Cc1ccc(/C=C2\SC(=S)N(C3CCS(=O)(=O)C3)C2=O)o1 (stereo unspecified),15.8µM*,0.4%,-18.3%,7.3,-35.6%,-7.6
CCOC(=O)C1CCCN(C(=O)CNS(=O)(=O)c2ccc(Br)s2)C1 (stereo unspecified),11.8%,0.4%,-1.8%,-0.6,2µM*,-1.0
NS(=O)(=O)c1ccc(Oc2ccc(S(N)(=O)=O)cc2)cc1,13.2%,-0.5%,5.0%,0.9,7.4%,0.9
O=C1C=CC(=O)N1Cc1cccnc1,79.4µM*,/,4.1%,3.7,-9.5%,-5.7
O=C(O)c1ccc(NC2=C/C(=N/S(=O)(=O)c3cccs3)c3ccccc3C2=O)cc1,/,/,/,23.3,-28.6%,-52.0*
CN1CCCC1CNC(=O)Cc1cn(C)c2ccccc12 (stereo unspecified),/,/,/,-1.1,/,/
O=C(/C=C/c1ccco1)Nc1cccnc1Cl,15.8µM*,-0.8%,0.6%,0.4,-16.5%,-19.8
CC(=O)c1ccc(OCC(=O)Nc2ccc3oc(C)nc3c2)cc1,/,/,/,25.6,/,/
O=C(COc1ccc(Cl)cc1Cl)NCCN1CCCCC1,/,/,/,-1.5,-31.6%,6.2
Oc1ccccc1/C=N/c1c(-c2ccco2)nc2ccccn12,79.4µM*,-1.4%,81.2%,25.1,-33.2%,-6.4
CC(C(=O)NCCS(=O)(=O)c1ccc(Br)cc1)S(=O)(=O)c1ccc(Cl)cc1 (stereo unspecified),-12.7%,1.4%,-11.5%,-34.7*,13.2%,-2.7
O=[N+]([O-])c1cc(Br)c(O)c(/C=N/Nc2nnnn2-c2cccc3ccccc23)c1,2.6%[57.1 µM],?,-1.3%[57.1 µM],-36.8*,7.9%,-5.6
CCn1c(SCC(=O)N2c3ccccc3Sc3ccccc32)nnc1-c1ccco1,20µM*,-0.2%,9.3%,-1.4,11.5%,0.5
COC1=CC(=O)C=C(OC)C1=O,31.6µM*,/,-23.0%,18.1,/,-6.8
CCN(CC)c1ccc(N=Cc2ccccc2[N+](=O)[O-])cc1,70.8µM*,/,-17.1%,26.1,-50.2%,-11.9
COc1cc(C(=O)OCc2ccc(Br)cc2)cc(OC)c1OC,/,/,/,11.1,/,/
CCOc1cnn(-c2cc(Oc3ccc(C)cc3)ncn2)c(=O)c1Cl,14.9%,2.2%,7.1%,-1.2,0.7%,0.7
COc1cccc(-c2nc(CS(=O)(=O)CC(=O)NC3CCCc4ccccc43)c(C)o2)c1 (stereo unspecified),10µM*,0.8%,4.8%[57.1 µM],-0.9,9.5%,0.6
Oc1ccc(NCc2ccc(OCc3ccccc3Cl)cc2)cc1,44.7µM*,/,-10.6%,16.8,/,?
CCCCNc1oc(/C=C/c2ccc(OC)c(OC)c2)nc1C#N,/,/,/,-2.5,/,/
